# Source: PubChem
# An excerpt weighted towards active compounds, which were near 11% of everything screened.
# USP17 inh: human USP17-like deubiquitinase inhibition; AID 1645855; A8MUK1; 47,000 tested, 6.5% active; purified USP17, Ub-rhodamine cleavage fluorescence, 3 h; inhibition, % at 50 µM
# Target sequence (A8MUK1 whole entry, looked up): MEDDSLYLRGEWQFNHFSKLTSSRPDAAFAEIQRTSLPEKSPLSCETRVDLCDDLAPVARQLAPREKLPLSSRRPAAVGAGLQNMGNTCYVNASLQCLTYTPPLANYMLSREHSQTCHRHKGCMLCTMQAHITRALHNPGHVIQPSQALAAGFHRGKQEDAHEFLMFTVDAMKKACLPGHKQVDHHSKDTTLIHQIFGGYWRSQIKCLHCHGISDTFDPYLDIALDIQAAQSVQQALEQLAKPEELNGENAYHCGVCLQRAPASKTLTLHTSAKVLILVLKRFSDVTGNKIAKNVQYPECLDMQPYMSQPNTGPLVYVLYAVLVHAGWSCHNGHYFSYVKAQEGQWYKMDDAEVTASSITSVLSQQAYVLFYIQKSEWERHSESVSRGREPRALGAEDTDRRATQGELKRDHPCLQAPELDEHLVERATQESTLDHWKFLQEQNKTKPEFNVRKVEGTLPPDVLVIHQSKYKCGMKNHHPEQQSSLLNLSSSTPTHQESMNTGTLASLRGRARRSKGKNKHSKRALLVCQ
# USP30 block: blocks human USP30 ubiquitin-rhodamine cleavage. purified USP30, Ub-rhodamine cleavage fluorescence. Q70CQ3. inhibition, % at 25 µM. 47,000 tested, 5.3% active
# USP28 block: human USP28 deubiquitinase inhibition; Q96RU2; purified USP28, Ub-rhodamine cleavage fluorescence, 30 min; inhibition, % at 25 µM; 47,000 tested, 3% active; AID 1645857
# Numbers without * were called inactive; nt = no result shown. Cut-off read from the data, not from the text of the source: active = inhibition above about 30%; inactive = the rest.
SMILES,USP17 inh,USP30 block,USP28 block
O=C(Nc1ccc(Cl)cc1)C1Cn2ccnc2C2(CCN(C(=O)C3CC3)CC2)O1 (centres undefined),-19.8,-5.7,-0.1
Cc1noc(-c2ccc(-n3cnc(C(=O)NC4CCCCCC4)c3)nc2)n1,21.6,25.1,12.6
Cc1ccc(C(=O)Nc2nc(C)cc(C)c2-c2noc(C)n2)cc1,-1.5,-8.7,-0.8
COC(=O)c1ccc(C)c(NC(=O)c2nn(Cc3ccccc3)c(=O)c3ccccc23)c1,-3.5,-111.1,-1.9
CCn1cc(-c2nc(-c3ccccc3)no2)c(=O)c2cc(F)ccc21,67.3*,11.2,-1.5
O=C(O)c1ccc(C2Cc3c([nH]c(=O)[nH]c3=O)O2)cc1 (centres undefined),23.9,75.0*,78.1*
O=C(c1cc2ccccc2oc1=O)N(c1ccccn1)C1CCCCC1,-7.9,-4.7,-9.7
O=C(Cn1c(=O)n(CC(=O)NC2CCCC2)c(=O)c2ccccc21)Nc1ccc(Br)cc1,37.8*,41.3*,24.0
Clc1cccc(-c2noc3ncnc(NCc4ccco4)c23)c1,17.9,36.5*,24.3
COc1ccc(NC(=O)COc2cccc3c2CCN(Cc2cccnc2)C3=O)c(OC)c1,7.8,-0.2,10.9
COc1ccc(-c2csc(N)n2)c2ccccc12,24.0,-88.9,-11.4
CN(Cc1nc(-c2ccc(OC(F)(F)F)cc2)no1)S(=O)(=O)c1ccc(Cl)cc1,10.3,3.7,7.8
CSc1nc2ncc3c(=O)n(Cc4cccnc4)ccc3n2n1,14.1,16.1,2.0
Cc1cccc2c1NC(=O)[C@]21N2CCC[C@H]2[C@@H](C(=O)c2ccccc2)[C@]12C(=O)Nc1ccccc12,-17.3,-32.6,-6.4
CCOc1ccccc1NC(=O)c1ccc(-n2nnnc2SC)cc1,25.9,-27.8,-5.9
Clc1cccc(CN2CCc3nc(N4CCOCC4)ncc3C2)c1,-63.1,-110.8,-33.9
CC(NC(=O)COc1ccccc1)c1nc(-c2ccc(Cl)cc2)no1 (centres undefined),13.0,1.7,5.9
COc1ccc(N2CC(C(=O)Nc3nnc4n3CCCS4)CC2=O)cc1 (centres undefined),nt,2.9,0.9
COC1=C(C)C(C)(O)c2[nH]c3ccccc3c2C1=O (centres undefined),41.6*,-3.6,6.0
CCn1cc(S(=O)(=O)Nc2ccn(Cc3ccccc3C)n2)cn1,2.5,19.8,-8.0
O=C(Cn1ncc2c(=O)oc3ccccc3c21)NCc1ccc2c(c1)OCO2,27.5,-9.4,2.5
Cc1cc(C)n2nc(NCc3cccc(Cl)c3)nc2n1,0.2,9.7,32.4*
Cc1ccc(-n2c(C)cc(C(=O)N3CCCC(c4nnc5ccccn45)C3)c2C)cc1 (centres undefined),-102.8,-257.8,-61.1
O=C(NC1CCCCC1)c1nc(Cn2cnc3ccccc3c2=O)no1,14.4,0.3,-0.8
CCOc1ccc(NC(=O)Cn2c(=O)n(CC(=O)NCc3ccc(C)cc3)c(=O)c3sccc32)cc1,nt,69.8*,14.8
SMILES,USP17 inh,USP30 block,USP28 block
Cc1nccc(C2CCCN(C(=O)c3ccc(-n4cccn4)nc3)C2)n1 (centres undefined),-4.9,-1.9,-0.5
C/C=C/C=C/CCc1c(O)cc(CC=C(C)C)c(O)c1C=O,45.0*,-50.9,14.7
O=C1CC(c2ccco2)Cc2nc(NCc3ccco3)ncc21 (centres undefined),33.9*,-112.8,-16.1
O=C(c1cn(-c2cc(N3CCCCC3)ncn2)cn1)N1CCCCC1,-3.7,20.5,16.1
O=C(NCCN1CCCCC1)C1CCN(c2cnc(N3CCCC3)nc2)CC1,-43.5,-77.2,-16.4
CC1CCN(C(=O)Cn2cc(SCC(=O)Nc3ccc4c(c3)OCCO4)c3ccccc32)CC1,-0.1,5.7,37.6*
CCOc1ccccc1OCCCC(=O)Nc1nc2ccccc2s1,0.7,-3.4,-5.4
O=C1CC(c2cc(F)ccc2F)c2cc3c(cc2N1)OCCO3 (centres undefined),9.3,19.8,14.5
O=C(NCC1CC1)[C@@]12CCCN(c3ncccn3)[C@@H]1CN(c1ncccn1)C2,-27.0,-8.9,-11.9
O=c1ccc(-c2nc(-c3cnccn3)no2)cn1Cc1ccccc1F,3.8,33.3*,8.1
O=C(CN1CCOCC1)Nc1nc(-c2ccc3c(c2)CCN3C(=O)c2ccc(F)cc2)cs1,13.7,-30.0,-2.2
Cc1c(-c2ccccc2)nc2ccccc2c1C(=O)OCC(=O)NCC(C)C,-17.5,-25.7,-2.6
COC(=O)c1ccccc1NC(=O)CSc1nnc(CNc2ccc(F)cc2)n1CC1CCCO1 (centres undefined),90.4*,6.0,10.1
COc1ccc(NC(=O)c2oc3ccccc3c2NC(=O)Cc2ccc(OC)c(OC)c2)c(OC)c1,7.9,19.3,3.6
CC(C)CNC(=O)C1CCN(c2ccc(-c3ccc(F)cc3)nn2)CC1,2.8,nt,nt
COc1cccc([C@@H]2CN(C(=O)c3ccncc3)[C@@H]3CCCCC(=O)N[C@H]32)c1,-3.0,-12.9,-7.1
Cc1cccc(C)c1NC(=O)CN1CCN(C(=O)C2COc3ccccc3O2)CC1 (centres undefined),-2.6,-3.9,-13.0
FC(F)(F)c1cnc(N2CCC(c3ncn[nH]3)CC2)c(Cl)c1,0.3,19.2,42.6*
COc1ccc(C(C(=O)NC2CCCC2)N(Cc2ccccc2Cl)C(=O)c2ccco2)cc1 (centres undefined),11.0,35.2*,6.0
COCCN1C[C@@H](C)[C@@]2(COCCN(C(=O)c3cccc(C)n3)C2)C1,-16.1,-2.2,-3.3
COc1ccc(NC(=O)c2ccc(Nc3nnc(C)c4ccccc34)cc2)cc1,22.8,17.3,66.3*
Cc1noc(C)c1CC(=O)Nc1nnc(-c2ccc(C(C)C)cc2)s1,6.0,-37.8,-13.9
c1ccc2c(c1)NC(=NC1CCCC1)C1(CCCNC1)N2 (centres undefined),-37.4,-78.2,-22.2
Cc1ccc(Cn2c(C(=O)Nc3cccnc3)cc3sccc32)cc1,42.5*,22.1,8.4
O=C(COc1ccc2c(c1)OCO2)Nc1ccc2c(c1)OCCO2,-21.1,-22.1,35.9*
SMILES,USP17 inh,USP30 block,USP28 block
O=C1CC(c2ccccc2)S(=O)(=O)c2ccccc2N1Cc1ccccc1F (centres undefined),39.5*,29.1,8.1
Cc1nc(SCc2ccc(Cl)cc2Cl)c2oc3ccccc3c2n1,18.1,24.5,10.3
Cc1cc(Nc2ccc3c(c2)OCO3)n2ncnc2n1,3.3,-131.6,-22.2
COc1c(-c2ccccc2)c2ccccc2[nH]c1=O,1.4,6.0,-0.4
CCc1cccc(C)c1NC(=O)CSc1nc2ncccc2[nH]1,-17.9,-38.4,-15.0
O=C(CCCCn1c(=O)c2ccccc2n(CC(=O)NCCC2=CCCCC2)c1=O)NCc1ccc2c(c1)OCO2,32.7*,nt,nt
CC(NC(=O)c1ccccc1)c1nc(-c2ccc(S(=O)(=O)N3CCCCC3)cc2)no1 (centres undefined),21.3,0.1,3.8
CC1(C)CS(=O)(=O)N(c2cccc(C(=O)Nc3ccccc3)c2)C1=O,4.6,7.1,9.0
